In PubChem BioAssay (Tox21):
Inconclusive results are not listed. Active and inactive are the calls of the source. Calls follow the shape of the dose curve; as a rule, active = well fitted curve in the direction sought with a large enough effect in the repeat runs; inconclusive = weak or mixed curves; inactive = no such curve, though single readings can be large; an effect the other way counts as inactive or inconclusive.

What was measured:
[1] = A CellTox Green Cytotoxicity Assay to monitor cytotoxicity in HEK293 cells - 40 hour (AID 1224871); also: nearly all actives have a fitted effect of over 45% in size
How it was run: (§1)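 Dead-cell fluorescence measured kinetically: asymmetric cyanine dye, HEK293, 600 cells/well, 5 h settle, 23 nL cpd/DMSO, 37 C, reads 0–40 h every 8 h.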

[2] = qHTS RealTime-Glo MT Cell Viability Assay in HEK293 cells - 16 hour (AID 1224872); also: top concentration of the series differs between compounds; nearly all actives have a fitted effect of over 50% in size
How it was run: (§2)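 Assay medium contained NanoLuc luciferase plus cell-permeant prosubstrate, added with HEK293 cells at 600 cells/well. After 5 h at 37 C/5% CO2 compounds were added; plates stayed at 37 C for 40 h with serial luminescence reads.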

[3] = qHTS RealTime-Glo MT Cell Viability Assay in HepG2 cells - 8 hour (AID 1224873); also: nearly all actives have a fitted effect of over 55% in size
How it was run: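 Real-time viability: cells seeded at 600 per well together with NanoLuc and cell-permeant prosubstrate, compounds added after 5 h incubation. Luminescence tracked at 0, 8, 16, 24, 32 and 40 h of exposure.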

[4] = qHTS RealTime-Glo MT Cell Viability Assay in HEK293 cells - 40 hour (AID 1224874); settings: RealTime-Glo luminescence; max response: stronger effect = lower value; also: nearly all actives have a fitted effect of over 50% in size
How it was run: (§3)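 600 HEK293 cells per well, dispensed already mixed with RealTime-Glo MT reagents. Compound dosing came 5 h later. The same wells were read for luminescence at 0, 8, 16, 24, 32 and 40 h of exposure at 37 C.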

[5] = A CellTox Green Cytotoxicity Assay to monitor cytotoxicity in HEK293 cells - 24 hour (AID 1224875); also: series mostly up to about 77 µM; nearly all actives have a fitted effect of over 45% in size
How it was run: as §1

[6] = A CellTox Green Cytotoxicity Assay to monitor cytotoxicity in HepG2 cells - 16 hour (AID 1224876); also: nearly all actives have a fitted effect of over 45% in size
How it was run: (§4)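 First, HepG2 cells (600/well) mixed with reagent were plated; second, after 5 h at 37 C they received compounds via pintool; third, fluorescence was measured at 0 h through 40 h at 8 h intervals.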

[7] = qHTS RealTime-Glo MT Cell Viability Assay in HepG2 cells - 32 hour (AID 1224877); also: nearly all actives have a fitted effect of over 55% in size
How it was run: (§5)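 qHTS, HepG2, 600 cells/well, RealTime-Glo (NanoLuc + prosubstrate) added with cells; 5 h preincubation; DMSO compound addition; 37 C; luminescence at 0/8/16/24/32/40 h.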

[8] = A CellTox Green Cytotoxicity Assay to monitor cytotoxicity in HepG2 cells - 24 hour (AID 1224878); also: nearly all actives have a fitted effect of over 45% in size
How it was run: as §4

[9] = A CellTox Green Cytotoxicity Assay to monitor cytotoxicity in HepG2 cells - 40 hour (AID 1224879); also: nearly all actives have a fitted effect of over 40% in size
How it was run: as §4

[10] = qHTS RealTime-Glo MT Cell Viability Assay in HEK293 cells - 0 hour (AID 1224880)
How it was run: as §3

[11] = A CellTox Green Cytotoxicity Assay to monitor cytotoxicity in HEK293 cells - 32 hour (AID 1224881); also: nearly all actives have a fitted effect of over 40% in size
How it was run: as §1

[12] = A CellTox Green Cytotoxicity Assay to monitor cytotoxicity in HepG2 cells - 0 hour (AID 1224882); also: nearly all actives have a fitted effect of over 35% in size
How it was run: as §4

[13] = A CellTox Green Cytotoxicity Assay to monitor cytotoxicity in HepG2 cells - 32 hour (AID 1224883); also: nearly all actives have a fitted effect of over 50% in size
How it was run: as §4

[14] = A CellTox Green Cytotoxicity Assay to monitor cytotoxicity in HEK293 cells - 8 hour (AID 1224884); also: nearly all actives have a fitted effect of over 35% in size
How it was run: as §1

[15] = qHTS RealTime-Glo MT Cell Viability Assay in HEK293 cells - 24 hour (AID 1224886); also: top concentration of the series differs between compounds; nearly all actives have a fitted effect of over 50% in size
How it was run: as §2

[16] = qHTS RealTime-Glo MT Cell Viability Assay in HEK293 cells - 8 hour (AID 1224887)
How it was run: as §3

[17] = qHTS RealTime-Glo MT Cell Viability Assay in HepG2 cells - 0 hour (AID 1224889); also: nearly all actives have a fitted effect of over 50% in size
How it was run: as §5

[18] = A CellTox Green Cytotoxicity Assay to monitor cytotoxicity in HepG2 cells - 8 hour (AID 1224890); also: nearly all actives have a fitted effect of over 45% in size
How it was run: as §4

[19] = A CellTox Green Cytotoxicity Assay to monitor cytotoxicity in HEK293 cells - 16 hour (AID 1224888); also: nearly all actives have a fitted effect of over 35% in size
How it was run: as §1

[20] = qHTS RealTime-Glo MT Cell Viability Assay in HepG2 cells - 16 hour (AID 1224885); also: nearly all actives have a fitted effect of over 50% in size
How it was run: as §5
% is scaled to controls: 0 for no effect and ±100 for the full control effect.

CCCCCCN
inactive: Potency [1] | Potency [2] | outcome [3] | max response [4] 9.84% | outcome [5] | outcome [6] | outcome [7] | outcome [8] | Potency [9] | Potency [10] | Potency [11] | outcome [12] | Potency [13] | Potency [14] | Potency [15] | Potency [16] | Potency [17] | outcome [18]

CC(C)C[C@H](NC(=O)CNC(=O)[C@H](Cc1ccc(O)cc1)NC(=O)[C@H](CO)NC(=O)[C@H](Cc1c[nH]c2ccccc12)NC(=O)[C@H](Cc1cnc[nH]1)NC(=O)[C@@H]1CCC(=O)N1)C(=O)N[C@@H](CCCN=C(N)N)C(=O)N1CCC[C@H]1C(=O)NCC(N)=O (stereo in doubt)
inactive: Potency [1] | Potency [2] | outcome [3] | max response [4] 12.8% | outcome [5] | outcome [6] | outcome [7] | outcome [8] | Potency [9] | Potency [10] | Potency [11] | outcome [12] | Potency [13] | Potency [14] | Potency [15] | Potency [16] | outcome [19] | Potency [17] | outcome [18]

O=S(O)(O)=S
inactive: cytotoxicity increase [1] -0.26% [at 6.97 µM] | activity change, negative = cytotoxicity [2] 0.498% [at 6.97 µM] | viability change, negative = cytotoxic [3] 0.222% [at 6.97 µM] | max response [4] 0.994% | activity change [5] -0.341% [at 6.97 µM] | cytotoxicity increase [6] -0.212% [at 6.97 µM] | activity change, negative = cytotoxic [7] 5.2% [at 6.97 µM] | cytotoxicity [8] -1.5% [at 6.97 µM] | cytotoxicity increase [9] -1.37% [at 6.97 µM] | activity change, negative = cytotoxicity [10] 1.11% [at 6.97 µM] | cytotoxicity increase [11] -0.289% [at 6.97 µM] | cytotoxicity [12] 8.46% [at 6.97 µM] | cytotoxicity increase [13] 0.202% [at 6.97 µM] | cytotoxicity increase [14] -1.12% [at 6.97 µM] | activity change, negative = cytotoxicity [16] 0.371% [at 6.97 µM] | activity change [19] -0.887% [at 6.97 µM] | activity change, negative = cytotoxicity [17] -0.126% [at 6.97 µM] | cytotoxicity increase [18] 4.07% [at 6.97 µM]

NNc1nnc(NN)c2ccccc12
inactive: Potency [1] | Potency [2] | outcome [3] | max response [4] 0.221% | outcome [5] | outcome [6] | outcome [7] | outcome [8] | Potency [9] | Potency [10] | Potency [11] | Potency [13] | outcome [20] | Potency [15] | Potency [16] | Potency [17] | outcome [18]

C[Si](C)=O
inactive: cytotoxicity increase [1] 12.6% [at 6.97 µM] | activity change, negative = cytotoxicity [2] 2.27% [at 6.97 µM] | viability change, negative = cytotoxic [3] 1.52% [at 6.97 µM] | max response [4] 0.522% | activity change [5] 9.97% [at 6.97 µM] | cytotoxicity increase [6] -6.23% [at 6.97 µM] | activity change, negative = cytotoxic [7] 0.305% [at 6.97 µM] | cytotoxicity [8] -4.98% [at 6.97 µM] | cytotoxicity increase [9] -11.7% [at 6.97 µM] | activity change, negative = cytotoxicity [10] -1.57% [at 6.97 µM] | cytotoxicity increase [11] 10.3% [at 6.97 µM] | cytotoxicity increase [13] -6.59% [at 6.97 µM] | activity change, negative = cytotoxic [20] 0.315% [at 6.97 µM] | activity change, negative = cytotoxicity [15] 0.58% [at 6.97 µM] | activity change, negative = cytotoxicity [16] -1.9% [at 6.97 µM] | activity change, negative = cytotoxicity [17] 8.65% [at 6.97 µM] | cytotoxicity increase [18] -1.81% [at 6.97 µM]

CC(=O)CCCCn1c(=O)c2c(ncn2C)n(C)c1=O
inactive: Potency [1] | Potency [2] | outcome [3] | max response [4] -0.881% | outcome [5] | outcome [6] | outcome [7] | outcome [8] | Potency [9] | Potency [10] | Potency [11] | outcome [12] | Potency [13] | outcome [20] | Potency [15] | Potency [16] | Potency [17] | outcome [18]

Brc1ccc(-c2ccccc2)cc1
inactive: Potency [1] | Potency [2] | outcome [3] | max response [4] 1.08% | outcome [5] | outcome [6] | outcome [7] | outcome [8] | Potency [9] | Potency [10] | Potency [11] | Potency [13] | outcome [20] | Potency [15] | Potency [16] | outcome [19] | Potency [17] | outcome [18]

CC(N)C(=O)OC(C)(C)Cc1ccc(Cl)cc1 (stereo unspecified)
inactive: Potency [1] | Potency [2] | outcome [3] | max response [4] -11.9% | outcome [5] | outcome [6] | outcome [7] | outcome [8] | Potency [9] | Potency [10] | Potency [11] | outcome [12] | Potency [13] | outcome [20] | Potency [16] | Potency [17] | outcome [18]

CC(C)(C)c1n[nH]c(=S)n(N)c1=O
inactive: Potency [1] | Potency [2] | outcome [3] | max response [4] 2.54% | outcome [5] | outcome [6] | outcome [7] | outcome [8] | Potency [9] | Potency [10] | Potency [11] | Potency [13] | Potency [14] | outcome [20] | Potency [16] | Potency [17] | outcome [18]

CC(C)C(=O)OCc1cccc(OC(=O)[C@@H]2N3C(=O)[C@@H](NC(=O)Cc4ccccc4)[C@H]3SC2(C)C)c1
inactive: Potency [1] | Potency [2] | outcome [3] | max response [4] 0.269% | outcome [5] | outcome [6] | outcome [7] | outcome [8] | Potency [9] | Potency [10] | Potency [11] | Potency [13] | Potency [14] | outcome [20] | Potency [15] | Potency [16] | outcome [19] | Potency [17] | outcome [18]

COc1cc(C(=S)N2CCOCC2)cc(OC)c1OC
inactive: Potency [1] | Potency [2] | outcome [3] | max response [4] 4.79% | outcome [5] | outcome [6] | outcome [7] | outcome [8] | Potency [9] | Potency [10] | Potency [11] | Potency [13] | Potency [14] | Potency [15] | Potency [16] | outcome [19] | Potency [17] | outcome [18]
